# Assay results taken from the supplement of paper PMC4466140.
# Experiments:
# Assay in all cases: SPOT peptide array binding signal intensity (averaged, normalized) (arbitrary units (background-subtracted, floor 0; scale differs between SH3 domains)); higher = stronger binding of the SH3 domain to the peptide
# AgAbp1 = biological target: AgAbp1
# In short: (§1)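 Binding signal is given in arbitrary units that differ between domains and is the normalized, background-subtracted spot intensity averaged across replicates. Each GST-SH3 fusion from one of four yeast species was made in E. coli BL21(DE3), purified on glutathione Sepharose and incubated at 10 μg/ml overnight at 4°C on cellulose-bound synthetic 15-mer peptides in which cysteines were replaced by serines. Detection used anti-GST antibody, an HRP anti-mouse secondary and luminol, followed by imaging and Genespotter quantification.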
# AgBbc1 = biological target: AgBbc1
# In short: as §1
# AgBem1-D1 = biological target: AgBem1-D1
# In short: as §1
# AgBzz1-D1 = biological target: AgBzz1-D1
# In short: as §1
# AgBzz1-D2 = biological target: AgBzz1-D2
# In short: as §1
# AgCyk3 = biological target: AgCyk3
# In short: as §1
# AgFus1 = biological target: AgFus1
# In short: as §1
# AgHof1 = biological target: AgHof1
# In short: as §1
# AgHse1 = biological target: AgHse1
# In short: as §1
# AgLsb1 = biological target: AgLsb1
# In short: as §1
# AgLsb4 = biological target: AgLsb4
# In short: as §1
# AgMyo5 = biological target: AgMyo5
# In short: as §1
# AgNbp2 = biological target: AgNbp2
# In short: as §1
# AgRvs167 = biological target: AgRvs167
# In short: as §1
# AgSho1 = biological target: AgSho1
# In short: as §1
# AgSla1-D1-D2 = biological target: AgSla1-D1-D2
# In short: as §1
# AgSla1-D3 = biological target: AgSla1-D3
# In short: as §1
# CaAbp1-D1 = biological target: CaAbp1-D1
# In short: as §1
# CaAbp1-D2 = biological target: CaAbp1-D2
# In short: as §1
# CaBbc1 = biological target: CaBbc1
# In short: as §1
# CaBem1-D1 = biological target: CaBem1-D1
# In short: as §1
# CaBzz1-D1 = biological target: CaBzz1-D1
# In short: as §1
# CaBzz1-D2 = biological target: CaBzz1-D2
# In short: as §1
# CaCyk3 = biological target: CaCyk3
# In short: as §1
# CaFus1 = biological target: CaFus1
# In short: as §1
# CaHof1 = biological target: CaHof1
# In short: as §1
# CaHse1 = biological target: CaHse1
# In short: as §1
# CaLsb1 = biological target: CaLsb1
# In short: as §1
# CaLsb4 = biological target: CaLsb4
# In short: as §1
# CaMyo5 = biological target: CaMyo5
# In short: as §1
# CaNbp2 = biological target: CaNbp2
# In short: as §1
# CaRvs167 = biological target: CaRvs167
# In short: as §1
# CaRvs167-3 = biological target: CaRvs167-3
# In short: as §1
# CaSho1 = biological target: CaSho1
# In short: as §1
# CaSla1-D1-D2 = biological target: CaSla1-D1-D2
# In short: as §1
# CaSla1-D3 = biological target: CaSla1-D3
# In short: as §1
# ScAbp1 = biological target: ScAbp1
# In short: as §1
# ScBbc1 = biological target: ScBbc1
# In short: as §1
# ScBem1-D1 = biological target: ScBem1-D1
# In short: as §1
# ScBzz1-D1 = biological target: ScBzz1-D1
# In short: as §1
# ScBzz1-D2 = biological target: ScBzz1-D2
# In short: as §1
# ScCyk3 = biological target: ScCyk3
# In short: as §1
# ScFus1 = biological target: ScFus1
# In short: as §1
# ScHof1 = biological target: ScHof1
# In short: as §1
# ScHse1 = biological target: ScHse1
# In short: as §1
# ScLsb1 = biological target: ScLsb1
# In short: as §1
# ScLsb2 = biological target: ScLsb2
# In short: as §1
# ScLsb3 = biological target: ScLsb3
# In short: as §1
# ScLsb4 = biological target: ScLsb4
# In short: as §1
# ScMyo3 = biological target: ScMyo3
# In short: as §1
# ScMyo5 = biological target: ScMyo5
# In short: as §1
# ScNbp2 = biological target: ScNbp2
# In short: as §1
# ScPex13 = biological target: ScPex13
# In short: as §1
# ScRvs167 = biological target: ScRvs167
# In short: as §1
# ScSho1 = biological target: ScSho1
# In short: as §1
# ScSla1-D1-D2 = biological target: ScSla1-D1-D2
# In short: as §1
# ScSla1-D3 = biological target: ScSla1-D3
# In short: as §1
# SpAbp1-D1 = biological target: SpAbp1-D1
# In short: as §1
# SpBbc1 = biological target: SpBbc1
# In short: as §1
# SpBzz1-D1 = biological target: SpBzz1-D1
# In short: as §1
# SpBzz1-D2 = biological target: SpBzz1-D2
# In short: as §1
# SpCyk3 = biological target: SpCyk3
# In short: as §1
# SpHof1 = biological target: SpHof1
# In short: as §1
# SpHof1-2 = biological target: SpHof1-2
# In short: as §1
# SpHof1-3 = biological target: SpHof1-3
# In short: as §1
# SpHse1 = biological target: SpHse1
# In short: as §1
# SpLsb1 = biological target: SpLsb1
# In short: as §1
# SpLsb4 = biological target: SpLsb4
# In short: as §1
# SpMyo1 = biological target: SpMyo1
# In short: as §1
# SpNbp2 = biological target: SpNbp2
# In short: as §1
# SpPex13 = biological target: SpPex13
# In short: as §1
# SpRvs167 = biological target: SpRvs167
# In short: as §1
# SpSla1-D1-D2 = biological target: SpSla1-D1-D2
# In short: as §1
# SpSla1-D3 = biological target: SpSla1-D3
# In short: as §1
binder,measurement,setting,value
VKPRQLFPIPLNKVD,SPOT peptide array binding signal intensity,AgAbp1,5
same,SPOT peptide array binding signal intensity,AgBbc1,≤ 0
same,SPOT peptide array binding signal intensity,AgBem1-D1,14.5
same,SPOT peptide array binding signal intensity,AgBzz1-D1,61
same,SPOT peptide array binding signal intensity,AgBzz1-D2,40.5
same,SPOT peptide array binding signal intensity,AgCyk3,≤ 0
same,SPOT peptide array binding signal intensity,AgFus1,23
same,SPOT peptide array binding signal intensity,AgHof1,56.2
same,SPOT peptide array binding signal intensity,AgHse1,60.5
same,SPOT peptide array binding signal intensity,AgLsb1,1600
same,SPOT peptide array binding signal intensity,AgLsb4,≤ 0
same,SPOT peptide array binding signal intensity,AgMyo5,1
same,SPOT peptide array binding signal intensity,AgNbp2,18
same,SPOT peptide array binding signal intensity,AgRvs167,5
same,SPOT peptide array binding signal intensity,AgSho1,8
same,SPOT peptide array binding signal intensity,AgSla1-D1-D2,1
same,SPOT peptide array binding signal intensity,AgSla1-D3,8.5
same,SPOT peptide array binding signal intensity,CaAbp1-D1,98
same,SPOT peptide array binding signal intensity,CaAbp1-D2,43
same,SPOT peptide array binding signal intensity,CaBbc1,9
same,SPOT peptide array binding signal intensity,CaBem1-D1,14
same,SPOT peptide array binding signal intensity,CaBzz1-D1,110
same,SPOT peptide array binding signal intensity,CaBzz1-D2,59
same,SPOT peptide array binding signal intensity,CaCyk3,≤ 0
same,SPOT peptide array binding signal intensity,CaFus1,138
same,SPOT peptide array binding signal intensity,CaHof1,2
same,SPOT peptide array binding signal intensity,CaHse1,3.25
same,SPOT peptide array binding signal intensity,CaLsb1,0.5
same,SPOT peptide array binding signal intensity,CaLsb4,7
same,SPOT peptide array binding signal intensity,CaMyo5,1
same,SPOT peptide array binding signal intensity,CaNbp2,105
same,SPOT peptide array binding signal intensity,CaRvs167,54.5
same,SPOT peptide array binding signal intensity,CaRvs167-3,3
same,SPOT peptide array binding signal intensity,CaSho1,30
same,SPOT peptide array binding signal intensity,CaSla1-D1-D2,≤ 0
same,SPOT peptide array binding signal intensity,CaSla1-D3,3.25
same,SPOT peptide array binding signal intensity,ScAbp1,71
same,SPOT peptide array binding signal intensity,ScBbc1,≤ 0
same,SPOT peptide array binding signal intensity,ScBem1-D1,≤ 0
same,SPOT peptide array binding signal intensity,ScBzz1-D1,17
same,SPOT peptide array binding signal intensity,ScBzz1-D2,135
same,SPOT peptide array binding signal intensity,ScCyk3,3
same,SPOT peptide array binding signal intensity,ScFus1,11
same,SPOT peptide array binding signal intensity,ScHof1,3.75
same,SPOT peptide array binding signal intensity,ScHse1,196
same,SPOT peptide array binding signal intensity,ScLsb1,374
same,SPOT peptide array binding signal intensity,ScLsb2,201
same,SPOT peptide array binding signal intensity,ScLsb3,54.5
same,SPOT peptide array binding signal intensity,ScLsb4,≤ 0
same,SPOT peptide array binding signal intensity,ScMyo3,2
same,SPOT peptide array binding signal intensity,ScMyo5,4
same,SPOT peptide array binding signal intensity,ScNbp2,18
same,SPOT peptide array binding signal intensity,ScPex13,1.5
same,SPOT peptide array binding signal intensity,ScRvs167,48.3
same,SPOT peptide array binding signal intensity,ScSho1,139
same,SPOT peptide array binding signal intensity,ScSla1-D1-D2,1.5
same,SPOT peptide array binding signal intensity,ScSla1-D3,≤ 0
same,SPOT peptide array binding signal intensity,SpAbp1-D1,29
same,SPOT peptide array binding signal intensity,SpBbc1,≤ 0
same,SPOT peptide array binding signal intensity,SpBzz1-D1,156
same,SPOT peptide array binding signal intensity,SpBzz1-D2,≤ 0
same,SPOT peptide array binding signal intensity,SpCyk3,≤ 0
same,SPOT peptide array binding signal intensity,SpHof1,11.5
same,SPOT peptide array binding signal intensity,SpHof1-2,5.5
same,SPOT peptide array binding signal intensity,SpHof1-3,310
same,SPOT peptide array binding signal intensity,SpHse1,84.5
same,SPOT peptide array binding signal intensity,SpLsb1,133
same,SPOT peptide array binding signal intensity,SpLsb4,28.5
same,SPOT peptide array binding signal intensity,SpMyo1,3.25
same,SPOT peptide array binding signal intensity,SpNbp2,21.5
same,SPOT peptide array binding signal intensity,SpPex13,6
same,SPOT peptide array binding signal intensity,SpRvs167,10
same,SPOT peptide array binding signal intensity,SpSla1-D1-D2,≤ 0
same,SPOT peptide array binding signal intensity,SpSla1-D3,≤ 0
DFTLPPPPPPPGLDE,SPOT peptide array binding signal intensity,AgAbp1,5
same,SPOT peptide array binding signal intensity,AgBbc1,≤ 0
same,SPOT peptide array binding signal intensity,AgBem1-D1,≤ 0
same,SPOT peptide array binding signal intensity,AgBzz1-D1,≤ 0
same,SPOT peptide array binding signal intensity,AgBzz1-D2,≤ 0
same,SPOT peptide array binding signal intensity,AgCyk3,≤ 0
same,SPOT peptide array binding signal intensity,AgFus1,≤ 0
same,SPOT peptide array binding signal intensity,AgHof1,57.5
same,SPOT peptide array binding signal intensity,AgHse1,≤ 0
same,SPOT peptide array binding signal intensity,AgLsb1,2
same,SPOT peptide array binding signal intensity,AgLsb4,≤ 0
same,SPOT peptide array binding signal intensity,AgMyo5,1550
same,SPOT peptide array binding signal intensity,AgNbp2,32.5
same,SPOT peptide array binding signal intensity,AgRvs167,1.67
same,SPOT peptide array binding signal intensity,AgSho1,2
same,SPOT peptide array binding signal intensity,AgSla1-D1-D2,1
same,SPOT peptide array binding signal intensity,AgSla1-D3,0.5
same,SPOT peptide array binding signal intensity,CaAbp1-D1,≤ 0
same,SPOT peptide array binding signal intensity,CaAbp1-D2,≤ 0
same,SPOT peptide array binding signal intensity,CaBbc1,≤ 0
same,SPOT peptide array binding signal intensity,CaBem1-D1,0.5
same,SPOT peptide array binding signal intensity,CaBzz1-D1,136
same,SPOT peptide array binding signal intensity,CaBzz1-D2,5.5
same,SPOT peptide array binding signal intensity,CaCyk3,≤ 0
same,SPOT peptide array binding signal intensity,CaFus1,≤ 0
same,SPOT peptide array binding signal intensity,CaHof1,≤ 0
same,SPOT peptide array binding signal intensity,CaHse1,≤ 0
same,SPOT peptide array binding signal intensity,CaLsb1,0.5
same,SPOT peptide array binding signal intensity,CaLsb4,≤ 0
same,SPOT peptide array binding signal intensity,CaMyo5,8
same,SPOT peptide array binding signal intensity,CaNbp2,20
same,SPOT peptide array binding signal intensity,CaRvs167,≤ 0
same,SPOT peptide array binding signal intensity,CaRvs167-3,≤ 0
same,SPOT peptide array binding signal intensity,CaSho1,≤ 0
same,SPOT peptide array binding signal intensity,CaSla1-D1-D2,≤ 0
same,SPOT peptide array binding signal intensity,CaSla1-D3,≤ 0
same,SPOT peptide array binding signal intensity,ScAbp1,≤ 0
same,SPOT peptide array binding signal intensity,ScBbc1,≤ 0
same,SPOT peptide array binding signal intensity,ScBem1-D1,≤ 0
same,SPOT peptide array binding signal intensity,ScBzz1-D1,≤ 0
same,SPOT peptide array binding signal intensity,ScBzz1-D2,1
same,SPOT peptide array binding signal intensity,ScCyk3,0.5
same,SPOT peptide array binding signal intensity,ScFus1,3
same,SPOT peptide array binding signal intensity,ScHof1,14.8
same,SPOT peptide array binding signal intensity,ScHse1,≤ 0
same,SPOT peptide array binding signal intensity,ScLsb1,≤ 0
same,SPOT peptide array binding signal intensity,ScLsb2,3.5
same,SPOT peptide array binding signal intensity,ScLsb3,≤ 0
same,SPOT peptide array binding signal intensity,ScLsb4,≤ 0
same,SPOT peptide array binding signal intensity,ScMyo3,2030
same,SPOT peptide array binding signal intensity,ScMyo5,1990
same,SPOT peptide array binding signal intensity,ScNbp2,18
same,SPOT peptide array binding signal intensity,ScPex13,≤ 0
same,SPOT peptide array binding signal intensity,ScRvs167,3.33
same,SPOT peptide array binding signal intensity,ScSho1,≤ 0
same,SPOT peptide array binding signal intensity,ScSla1-D1-D2,≤ 0
same,SPOT peptide array binding signal intensity,ScSla1-D3,≤ 0
same,SPOT peptide array binding signal intensity,SpAbp1-D1,≤ 0
same,SPOT peptide array binding signal intensity,SpBbc1,≤ 0
same,SPOT peptide array binding signal intensity,SpBzz1-D1,1300
